# Reference: PubChem BioAssay (Tox21)
# Several values for one entry are separate records, joined by “and”; a condition that tells them apart may be missing. Equal values may be shown once. A number with no mark means an inactive call. Results filed as inconclusive are left out. A call without a number means that no potency is given here. Activity calls are given as the source filed them. Calls come from the whole dose curve; as a rule, active = well fitted curve in the direction sought with a large enough effect in the repeat runs; inconclusive = weak or mixed curves; inactive = no such curve, though single readings can be large; an effect the other way counts as inactive or inconclusive.
# Legend:
# [1] = qHTS RealTime-Glo MT Cell Viability Assay in HepG2 cells - 40 hour (AID 1224870); note: nearly all actives have a fitted effect of over 50% in size
# Method in brief: (§1)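 HepG2 cells (600/well) mixed with RealTime-Glo MT reagent, settled 5 h at 37 C/5% CO2 before compound addition. Nonlytic NanoLuc luminescence from viable-cell prosubstrate reduction read repeatedly during 40 h treatment at 37 C.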
# [2] = qHTS RealTime-Glo MT Cell Viability Assay in HEK293 cells - 16 hour (AID 1224872); note: top concentration of the series differs between compounds; nearly all actives have a fitted effect of over 50% in size
# Method in brief: (§2)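 HEK293 cells were seeded at 600 cells/well together with NanoLuc luciferase and cell-permeant prosubstrate, preincubated 5 h at 37 C/5% CO2, then given compound in DMSO by pintool. Luminescence from viable-cell prosubstrate reduction was read repeatedly over 40 h.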
# [3] = qHTS RealTime-Glo MT Cell Viability Assay in HepG2 cells - 8 hour (AID 1224873); note: nearly all actives have a fitted effect of over 55% in size
# Method in brief: as §1
# [4] = qHTS RealTime-Glo MT Cell Viability Assay in HEK293 cells - 40 hour (AID 1224874); settings: RealTime-Glo luminescence; max response: stronger effect = lower value; note: nearly all actives have a fitted effect of over 50% in size
# Method in brief: (§3)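 Nonlytic bioluminescent viability monitoring. HEK293 at 600 cells/well with reagent; 5 h settle; compound transfer by pintool; plates held at 37 C and read at set time points.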
# [5] = A CellTox Green Cytotoxicity Assay to monitor cytotoxicity in HEK293 cells - 24 hour (AID 1224875); note: series mostly up to about 77 µM; nearly all actives have a fitted effect of over 45% in size
# Method in brief: (§4)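 Cytotoxicity was tracked continuously in HEK293 cells by a DNA-binding dye excluded from viable cells. Compounds were transferred in DMSO 5 h after seeding; fluorescence was recorded at intervals up to 40 h.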
# [6] = A CellTox Green Cytotoxicity Assay to monitor cytotoxicity in HepG2 cells - 16 hour (AID 1224876); note: nearly all actives have a fitted effect of over 45% in size
# Method in brief: (§5)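 Real-time, homogeneous cytotoxicity readout: dead-cell DNA staining by CellTox Green in HepG2 monolayers, fluorescence measured at timed intervals up to 40 h of continuous compound exposure.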
# [7] = qHTS RealTime-Glo MT Cell Viability Assay in HepG2 cells - 32 hour (AID 1224877); note: nearly all actives have a fitted effect of over 55% in size
# Method in brief: (§6)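 HepG2 cells were seeded at 600 cells/well together with NanoLuc luciferase and a cell-permeant prosubstrate, preincubated 5 h at 37 C/5% CO2, then pin-dosed with compounds in DMSO. Nonlytic luminescence from viable cells was read at each time point.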
# [8] = A CellTox Green Cytotoxicity Assay to monitor cytotoxicity in HepG2 cells - 24 hour (AID 1224878); note: nearly all actives have a fitted effect of over 45% in size
# Method in brief: as §5
# [9] = A CellTox Green Cytotoxicity Assay to monitor cytotoxicity in HepG2 cells - 40 hour (AID 1224879); note: nearly all actives have a fitted effect of over 40% in size
# Method in brief: as §5
# [10] = qHTS RealTime-Glo MT Cell Viability Assay in HEK293 cells - 0 hour (AID 1224880); note: top concentration of the series differs between compounds; nearly all actives have a fitted effect of over 45% in size
# Method in brief: as §3
# [11] = A CellTox Green Cytotoxicity Assay to monitor cytotoxicity in HEK293 cells - 32 hour (AID 1224881); note: nearly all actives have a fitted effect of over 40% in size; note: potency is the fitted concentration of half-maximal effect
# Method in brief: as §4
# [12] = A CellTox Green Cytotoxicity Assay to monitor cytotoxicity in HepG2 cells - 0 hour (AID 1224882); note: nearly all actives have a fitted effect of over 35% in size
# Method in brief: as §5
# [13] = A CellTox Green Cytotoxicity Assay to monitor cytotoxicity in HepG2 cells - 32 hour (AID 1224883); note: nearly all actives have a fitted effect of over 50% in size
# Method in brief: as §5
# [14] = A CellTox Green Cytotoxicity Assay to monitor cytotoxicity in HEK293 cells - 8 hour (AID 1224884); note: nearly all actives have a fitted effect of over 35% in size
# Method in brief: as §4
# [15] = qHTS RealTime-Glo MT Cell Viability Assay in HEK293 cells - 24 hour (AID 1224886)
# Method in brief: as §2
# [16] = qHTS RealTime-Glo MT Cell Viability Assay in HEK293 cells - 8 hour (AID 1224887)
# Method in brief: as §3
# [17] = qHTS RealTime-Glo MT Cell Viability Assay in HepG2 cells - 0 hour (AID 1224889); note: nearly all actives have a fitted effect of over 50% in size
# Method in brief: as §6
# [18] = qHTS RealTime-Glo MT Cell Viability Assay in HepG2 cells - 16 hour (AID 1224885); note: nearly all actives have a fitted effect of over 50% in size
# Method in brief: as §6
# [19] = A CellTox Green Cytotoxicity Assay to monitor cytotoxicity in HEK293 cells - 16 hour (AID 1224888); note: nearly all actives have a fitted effect of over 35% in size
# Method in brief: as §4
SMILES,outcome [1],outcome [2],outcome [3],max response [4],Potency [5],Potency [6],outcome [7],Potency [8],Potency [9],outcome [10],Potency [11],Potency [12],Potency [13],Potency [14],outcome [15],outcome [16],outcome [17],outcome [18],Potency [19]
Nc1ccc([As](=O)(O)O)cc1,inactive,inactive,inactive,6.3% and -4.26% and 1.01%,inactive,inactive,inactive,inactive,inactive,inactive,inactive,inactive,inactive,inactive,inactive,inactive,inactive,–,–
O=C(O)COc1ccccc1,inactive,inactive,inactive,-2.67% and 2.52% and 5.65%,inactive,inactive,inactive,inactive,–,inactive,inactive,inactive,inactive,–,inactive,inactive,inactive,inactive,inactive
c1ccc2c(c1)CCCC2,inactive,inactive,inactive,1.92% and 10.6%,inactive,inactive,inactive,inactive,inactive,inactive,inactive,inactive,inactive,inactive,inactive,inactive,inactive,–,inactive
CNCC(O)c1ccc(O)cc1 (stereo not drawn),inactive,inactive,inactive,4.3% and -3.08%,inactive,inactive,inactive,inactive,–,inactive,inactive,inactive,inactive,inactive,inactive,inactive,inactive,inactive,inactive
Cc1cc(Cl)ccc1OC(C)C(=O)O (stereo not drawn),inactive,inactive,inactive,3.64% and -1.48%,inactive,inactive,inactive,inactive,inactive,inactive,inactive,inactive,inactive,–,inactive,inactive,inactive,–,inactive
OCC(O)CCl (stereo not drawn),inactive,inactive,inactive,-3.2% and 0.258%,inactive,inactive,inactive,inactive,–,inactive,inactive,inactive,inactive,inactive,inactive,inactive,inactive,inactive,–
CC12CC1(C)C(=O)N(c1cc(Cl)cc(Cl)c1)C2=O (stereo not drawn),inactive,inactive,inactive,1.77% and 7.9%,inactive,inactive,inactive,inactive,inactive,inactive,inactive,inactive,inactive,inactive,inactive,inactive,inactive,–,inactive
Nc1nc(N)nc(NC2CC2)n1,inactive,inactive,inactive,-1.36% and 9.96% and -0.244%,inactive,inactive,inactive,inactive,inactive,inactive,inactive,inactive,inactive,–,inactive,inactive,inactive,inactive,–
OCCCCO,inactive,inactive,inactive,2.32% and 1.82%,inactive,inactive,inactive,inactive,inactive,inactive,inactive,inactive,inactive,–,inactive,inactive,inactive,inactive,inactive
Clc1cnc(Oc2ccc(Oc3ncc(Cl)cc3Cl)cc2)c(Cl)c1,inactive,inactive,inactive,-4.51% and -10.8%,–,inactive,inactive,inactive,inactive,inactive,27.5 µM (active),inactive,inactive,–,inactive,inactive,inactive,–,–
COP(=S)(OC)SCN1C(=O)c2ccccc2C1=O,inactive,inactive,inactive,11.4% and 4.29% and 1.87%,inactive,inactive,inactive,inactive,inactive,inactive,inactive,inactive,inactive,–,inactive,inactive,inactive,inactive,inactive
OCc1ccco1,inactive,inactive,inactive,1.99% and 6.54%,inactive,inactive,inactive,inactive,inactive,inactive,inactive,inactive,inactive,–,inactive,inactive,inactive,inactive,inactive
CCOC(=O)CC(SP(=O)(OC)OC)C(=O)OCC (stereo not drawn),inactive,inactive,inactive,11.3% and 26.8%,inactive,inactive,inactive,inactive,–,inactive,inactive,inactive,inactive,–,inactive,inactive,inactive,inactive,–
O=C(O)C(Br)Br,inactive,inactive,inactive,-0.855% and 1.09%,inactive,inactive,inactive,inactive,inactive,inactive,inactive,inactive,inactive,inactive,inactive,inactive,inactive,–,–
CN(C)NC(=O)CCC(=O)O,inactive,inactive,inactive,2.52% and 2.58%,inactive,inactive,inactive,inactive,inactive,inactive,inactive,inactive,inactive,inactive,inactive,inactive,inactive,–,inactive
O=C(O)C1C(C(=O)O)C2(Cl)C(Cl)=C(Cl)C1(Cl)C2(Cl)Cl (stereo not drawn),inactive,inactive,inactive,9.62% and 1.68%,inactive,inactive,inactive,inactive,inactive,inactive,inactive,inactive,inactive,–,inactive,inactive,inactive,–,inactive
Cl[C@H]1OCCO[C@@H]1Cl,inactive,inactive,inactive,9.41% and 3.91%,inactive,inactive,inactive,inactive,–,inactive,inactive,inactive,inactive,inactive,inactive,inactive,inactive,inactive,inactive
CC[N+](=O)[O-],inactive,inactive,inactive,7.02% and 16.9%,inactive,inactive,inactive,inactive,–,inactive,inactive,inactive,inactive,–,inactive,inactive,inactive,–,inactive
CC(=O)C1CCOC1=O (stereo not drawn),inactive,inactive,inactive,3.16% and 1.64%,inactive,inactive,inactive,inactive,inactive,inactive,inactive,inactive,inactive,–,inactive,inactive,inactive,inactive,–
Cc1cccc(N)c1C,inactive,inactive,inactive,-0.402% and 10.2%,inactive,inactive,inactive,inactive,–,inactive,inactive,inactive,inactive,–,inactive,inactive,inactive,inactive,–
